# Data published in PubChem BioAssay (EPA / NIEHS).
# Inconclusive results are not listed. The source holds several records for some structures; these can differ, active in one and inactive in another. Active and inactive are the calls of the source. The calls were made as follows, unless noted: active = hit-call score of the fitted dose curve at least 0.9, where 1 is the maximum; inconclusive = response in the unintended direction; inactive = score below 0.9.
# What was measured:
# [1] = target: Estrogen receptor beta (Homo sapiens) (UniProt Q92731); test: OT_ER_ERbERb_1440: Odyssey Thera (OT) 24-hour HEK293T Protein-Complementation Assay for Estrogen Receptor-beta/-beta Homodimer (AID 2283380);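 also: fluorescence gain from ER beta LBD homodimer complementation read by laser scanning cytometry; scored as signal increase over DMSO baseline for both agonists and antagonists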
# Summary of the method: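 HEK293T cells stably expressing human ER-beta LBD (aa 310-547) PCA homodimer pair, dosed 24 h; formaldehyde-fixed, Draq5-stained. Readout: increase in nuclear (agonist) or nuclear plus cytoplasmic (antagonist) fluorescence intensity versus DMSO, gain-of-signal fitting.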
# [2] = target: Bile acid receptor (Homo sapiens) (UniProt Q96RI1); test: OT_FXR_FXRSRC1_0480: Odyssey Thera (OT) 8-hour HEK293T Protein-Complementation Assay for Farnesoid X receptor/SRC-1 Co-activator (AID 2283383)
# Summary of the method: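 Binding of FXR to coactivator SRC-1 was read as fluorescence from a reconstituted split reporter in HEK293T cells, 8 h after chemical addition. Only increases in signal versus DMSO were fit.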
# [3] = target: Bile acid receptor (Homo sapiens) (UniProt Q96RI1); test: OT_FXR_FXRSRC1_1440: Odyssey Thera (OT) 24-hour HEK293T Protein-Complementation Assay for Farnesoid X receptor/SRC-1 Co-activator (AID 2283384)
# Summary of the method: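 Protein-fragment complementation: FXR and SRC-1 fused to reporter fragments that reassemble on interaction, read by fluorescence intensity. Human HEK293T cells measured 24 h post-dose; positive-direction fit versus DMSO.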
# [4] = target: Retinoic acid receptor RXR-alpha (Homo sapiens) (UniProt P19793); test: OT_NURR1_NURR1RXRa_1440: Odyssey Thera (OT) 24-hour HEK293T Protein Complementation Assay for Nurr1/retinoid X receptor (RXR) (AID 2283386)
# Summary of the method: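 Gain in fluorescence, fitted relative to DMSO, reflects Nurr1–RXRα association in HEK293T cells after 24 h dosing. Bait and prey are each linked to a reporter-protein fragment that reassembles on interaction.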
# [5] = target: Peroxisome proliferator-activated receptor gamma (Homo sapiens) (UniProt P37231); test: OT_PPARg_PPARgSRC1_0480: Odyssey Thera (OT) 8-hour Protein-Complementation Assay for Peroxisome Proliferator-activated Receptor Gamma / SRC-1 Co-activator (AID 2283387);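 also: nuclear to cytoplasmic split Venus YFP fluorescence ratio reporting PPARg SRC-1 interaction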
# Summary of the method: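 Split-YFP (IFP1/IFP2) PPARg/SRC-1 reporter, HEK293T, 37 °C, 5% CO2; 8 h compound; formaldehyde fix + Draq5; high-content imaging, N/C ratio, ≥350 cells/image, positive direction vs DMSO.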
# [6] = CEETOX_H295R_OHPREG: CeeTox H295R High-throughput Steroidogenesis Assay for OH-Pregnenolone (OHPREG) (AID 2283434; active = hit-call score of the fitted dose curve at least 0.9, where 1 is the maximum; inactive = score below 0.9); settings: actives raise or lower the signal
# Summary of the method: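 Readout: HPLC-MS/MS of 17alpha-hydroxypregnenolone in medium after 48 h chemical exposure of H295R cells pretreated with forskolin. Values fitted bidirectionally relative to DMSO; chemicals reducing viability to 20–70% were retested after 10-fold dilution.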
# [7] = CEETOX_H295R_OHPROG: CeeTox H295R High-throughput Steroidogenesis Assay for OH-Progesterone (OHPROG) (AID 2283435; active = hit-call score of the fitted dose curve at least 0.9, where 1 is the maximum; inactive = score below 0.9); settings: actives raise or lower the signal
# Summary of the method: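 Medium steroid levels read by LC-MS/MS after 48 h chemical treatment (0.1% DMSO) of human adrenal H295R cells that had been forskolin-primed (10 uM, 48 h). Gain or loss fitted against DMSO; MTT cytotoxicity checked per well.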
# [8] = CEETOX_H295R_ANDR: CeeTox H295R High-throughput Steroidogenesis Assay for Androstenedione (ANDR) (AID 2283436; active = hit-call score of the fitted dose curve at least 0.9, where 1 is the maximum; inactive = score below 0.9;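 also: human H295R adrenal cells exposed for 48 h with androstenedione measured in medium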); settings: actives raise or lower the signal
# Summary of the method: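 Steroidogenesis in H295R adrenal cells after 48 h dosing; androstenedione quantified by LC-MS/MS, with DMSO as negative control and baseline for bidirectional curve fitting.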
# [9] = CEETOX_H295R_PROG: CeeTox H295R High-throughput Steroidogenesis Assay for Progesterone (PROG) (AID 2283442; active = hit-call score of the fitted dose curve at least 0.9, where 1 is the maximum; inactive = score below 0.9;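 as to AC50: human H295R adrenal cells primed with 10 µM forskolin before dosing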); settings: actives raise or lower the signal
# Summary of the method: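 Progesterone read-out: HPLC-MS/MS on MTBE extracts of conditioned medium after 48 h chemical exposure of forskolin-primed (10 uM, 48 h) H295R cells. Gain or loss of signal was fitted relative to DMSO baseline.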
# [10] = target: human Norepinephrine Transporter (NET), SLC6A2 (gene 6530) (UniProt P23975); test: NVS_TR_hNET: NovaScreen (NVS) Transporter Assay for human Norepinephrine Transporter (NET) (AID 2283377);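 also: cell-free membrane protein extracted from CHO cells expressing human NET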;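 as to AC50: displacement of radioligand from human NET seen as loss of scintillation signal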
# Summary of the method: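 In this cell-free binding screen, chemicals at 25 uM (duplicate) compete with a radioligand for CHO-derived human NET over 1 hour, with filter-based radiodetection.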
# [11] = target: Peroxisome proliferator-activated receptor gamma (Homo sapiens) (UniProt P37231); test: OT_PPARg_PPARgSRC1_1440: Odyssey Thera (OT) 24-hour Protein-Complementation Assay for Peroxisome Proliferator-activated Receptor Gamma/ SRC-1 Co-activator (AID 2283388);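 also: nuclear to cytoplasmic ratio of reconstituted Venus YFP fluorescence in fixed imaged cells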
# Summary of the method: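 Readout: nuclear-to-cytoplasmic 488 nm fluorescence ratio, ≥350 cells per image, 8 images per well, after 24 h compound exposure of HEK293T expressing PPARg/SRC-1 split-YFP fusions. Activity fitted in positive direction against DMSO.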
# [12] = CEETOX_H295R_CORTIC: CeeTox H295R High-throughput Steroidogenesis Assay for Corticosterone (CORTIC) (AID 2283437; active = hit-call score of the fitted dose curve at least 0.9, where 1 is the maximum; inactive = score below 0.9;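 also: corticosterone secreted into medium quantified by mass spectrometry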); settings: actives raise or lower the signal
# Summary of the method: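 Steps: seed H295R, adhere overnight; 10 uM forskolin 48 h; replace with chemical (0.1% DMSO) 48 h; extract medium with MTBE; quantify corticosterone by HPLC-MS/MS; score bidirectionally vs DMSO.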
# [13] = CEETOX_H295R_CORTISOL: CeeTox H295R High-throughput Steroidogenesis Assay for Cortisol (AID 2283438; active = hit-call score of the fitted dose curve at least 0.9, where 1 is the maximum; inactive = score below 0.9); settings: actives raise or lower the signal
# Summary of the method: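 Cortisol measured by HPLC-MS/MS after MTBE extraction of medium from H295R cells exposed 48 h to chemical (0.1% DMSO), following 48 h prestimulation with 10 uM forskolin. Viability assessed by MTT in the same wells.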
# [14] = CEETOX_H295R_DOC: CeeTox H295R High-throughput Steroidogenesis Assay for DOC (AID 2283439; active = hit-call score of the fitted dose curve at least 0.9, where 1 is the maximum; inactive = score below 0.9); settings: actives raise or lower the signal
# Summary of the method: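 11-Deoxycorticosterone quantified in medium by MTBE extraction and HPLC-MS/MS after 48 h chemical exposure (0.1% DMSO) of forskolin-primed (10 uM, 48 h) H295R cells. Same-well MTT viability; data fitted bidirectionally against DMSO.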
# [15] = target: Estrogen receptor (Homo sapiens) (UniProt P03372); test: OT_ERa_GFPERaERE_0120: Odyssey Thera (OT) 2-hour HeLa Transcription Induction Assay for Estrogen Receptor (AID 2283382)
# Summary of the method: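 Fluorescence-microscopy images of the GFP-ERα/ERE reporter, scored by high-content image algorithms, give the readout. HeLa exposure lasted 2 h, and only signal increase over DMSO was fitted.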
# [16] = target: Agonist Androgen Response Element (ARE), AR (gene 367) (UniProt P10275); test: OT_AR_ARELUC_AG_1440: Odyssey Thera (OT) 24-hour CHO-K1 Luciferase Assay for Agonist Androgen Response Element (ARE) (AID 2283379)
# Summary of the method: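 Luminescence increase above DMSO, read after a 24 h compound treatment of CHO-K1 cells expressing an androgen response element luciferase reporter, gives the single primary endpoint; concentration-response fitting used the positive direction.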
# [17] = target: Retinoic acid receptor RXR-alpha (Homo sapiens) (UniProt P19793); test: OT_NURR1_NURR1RXRa_0480: Odyssey Thera (OT) 8-hour HEK293T Protein Complementation Assay for Nurr1/retinoid X receptor (RXR) (AID 2283385)
# Summary of the method: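 Interaction of Nurr1 with RXRα read as reconstituted reporter fluorescence in a HEK293T fragment-complementation system, 8 h post-treatment; increase over DMSO baseline analysed.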
# [18] = CEETOX_H295R_ESTRADIOL: CeeTox H295R High-throughput Steroidogenesis Assay for Estradiol (AID 2283440; active = hit-call score of the fitted dose curve at least 0.9, where 1 is the maximum; inactive = score below 0.9;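 also: estradiol secreted into medium quantified by LC-MS/MS after dansyl derivatisation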); settings: actives raise or lower the signal
# Summary of the method: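 H295R, 48 h forskolin (10 uM) prestim → 48 h compound, 0.1% DMSO final. Estradiol in medium: MTBE extraction, dansyl chloride derivatization, LC-MS/MS. Fit bidirectional vs DMSO baseline; MTT viability in same wells.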
# [19] = CEETOX_H295R_ESTRONE: CeeTox H295R High-throughput Steroidogenesis Assay for Estrone (AID 2283441; active = hit-call score of the fitted dose curve at least 0.9, where 1 is the maximum; inactive = score below 0.9); settings: actives raise or lower the signal
# Summary of the method: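 Estrone secreted into medium quantified by LC-MS/MS after dansyl chloride derivatization, following 48 h chemical exposure (0.1% DMSO final) of forskolin-prestimulated (10 uM, 48 h) H295R cells; gain or loss fitted against DMSO; MTT viability in same wells.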
# [20] = target: Norway rat Vesicular Monoamine Transporter (VMAT2), neurotransmitter transporter, Slc18a2 (gene 25549) (UniProt Q01827); test: NVS_TR_rVMAT2: NovaScreen (NVS) Transporter Assay for Norway rat Vesicular Monoamine Transporter (VMAT2), neurotransmitter transporter (AID 2283376);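 also: actives lower the bound radioligand signal below the DMSO level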
# Summary of the method: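 Binding endpoint from rat forebrain tissue, cell-free; 1 h incubation; filtered radioligand counted; 25 uM duplicate primary then dose series; DMSO negative control.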
# Sequence of Agonist Androgen Response Element (ARE), AR (gene 367) (P10275 whole entry, looked up): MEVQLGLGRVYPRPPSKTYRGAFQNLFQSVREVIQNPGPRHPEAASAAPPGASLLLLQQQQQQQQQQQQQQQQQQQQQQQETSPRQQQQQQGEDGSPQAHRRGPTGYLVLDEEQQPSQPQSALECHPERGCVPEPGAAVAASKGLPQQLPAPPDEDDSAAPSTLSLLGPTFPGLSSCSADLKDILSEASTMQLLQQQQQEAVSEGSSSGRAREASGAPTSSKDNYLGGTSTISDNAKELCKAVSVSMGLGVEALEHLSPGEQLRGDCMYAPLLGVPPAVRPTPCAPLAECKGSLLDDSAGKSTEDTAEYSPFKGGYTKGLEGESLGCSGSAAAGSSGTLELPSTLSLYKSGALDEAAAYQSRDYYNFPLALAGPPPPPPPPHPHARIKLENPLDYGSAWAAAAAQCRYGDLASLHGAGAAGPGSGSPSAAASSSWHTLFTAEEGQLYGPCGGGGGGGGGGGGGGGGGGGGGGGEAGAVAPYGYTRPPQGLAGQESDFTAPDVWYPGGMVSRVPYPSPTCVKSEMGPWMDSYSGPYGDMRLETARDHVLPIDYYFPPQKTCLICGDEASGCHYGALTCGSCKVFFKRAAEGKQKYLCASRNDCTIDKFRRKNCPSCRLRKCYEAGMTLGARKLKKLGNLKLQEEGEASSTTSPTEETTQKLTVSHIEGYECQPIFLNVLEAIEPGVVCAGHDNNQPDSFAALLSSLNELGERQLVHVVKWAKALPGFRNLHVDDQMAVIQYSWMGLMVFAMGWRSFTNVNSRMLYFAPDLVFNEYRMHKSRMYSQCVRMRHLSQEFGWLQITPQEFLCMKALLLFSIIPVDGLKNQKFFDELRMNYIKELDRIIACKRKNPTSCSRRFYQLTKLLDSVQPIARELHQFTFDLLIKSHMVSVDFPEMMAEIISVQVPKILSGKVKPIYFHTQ
# Sequence of Estrogen receptor beta (Homo sapiens) (Q92731 whole entry, looked up, the tested form may be a part): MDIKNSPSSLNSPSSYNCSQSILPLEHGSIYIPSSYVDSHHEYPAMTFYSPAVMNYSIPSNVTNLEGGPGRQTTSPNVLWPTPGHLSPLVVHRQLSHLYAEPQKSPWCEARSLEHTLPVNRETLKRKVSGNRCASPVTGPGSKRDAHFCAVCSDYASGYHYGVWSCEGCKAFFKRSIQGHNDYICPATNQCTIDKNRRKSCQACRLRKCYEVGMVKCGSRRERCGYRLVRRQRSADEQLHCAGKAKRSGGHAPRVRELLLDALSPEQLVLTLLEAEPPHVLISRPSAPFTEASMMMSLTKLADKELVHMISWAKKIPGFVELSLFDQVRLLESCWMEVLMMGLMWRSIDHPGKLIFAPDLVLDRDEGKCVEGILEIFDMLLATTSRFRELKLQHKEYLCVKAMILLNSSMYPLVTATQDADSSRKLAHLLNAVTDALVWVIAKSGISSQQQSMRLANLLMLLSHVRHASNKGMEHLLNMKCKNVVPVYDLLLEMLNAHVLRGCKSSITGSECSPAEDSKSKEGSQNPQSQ
# Sequence of Retinoic acid receptor RXR-alpha (Homo sapiens) (P19793 whole entry, looked up, the tested form may be a part): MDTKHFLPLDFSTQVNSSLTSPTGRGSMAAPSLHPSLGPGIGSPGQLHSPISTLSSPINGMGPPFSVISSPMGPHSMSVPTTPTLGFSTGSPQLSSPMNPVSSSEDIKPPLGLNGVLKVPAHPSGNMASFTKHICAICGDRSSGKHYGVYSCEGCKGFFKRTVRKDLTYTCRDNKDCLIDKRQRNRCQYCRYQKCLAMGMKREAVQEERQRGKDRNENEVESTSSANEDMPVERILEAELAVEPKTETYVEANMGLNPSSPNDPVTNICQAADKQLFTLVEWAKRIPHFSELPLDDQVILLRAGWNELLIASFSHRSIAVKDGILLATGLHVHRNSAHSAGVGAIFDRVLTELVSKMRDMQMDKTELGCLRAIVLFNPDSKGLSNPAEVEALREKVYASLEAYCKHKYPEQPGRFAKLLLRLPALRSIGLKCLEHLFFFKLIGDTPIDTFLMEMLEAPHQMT
# Sequence of Estrogen receptor (Homo sapiens) (P03372 whole entry, looked up): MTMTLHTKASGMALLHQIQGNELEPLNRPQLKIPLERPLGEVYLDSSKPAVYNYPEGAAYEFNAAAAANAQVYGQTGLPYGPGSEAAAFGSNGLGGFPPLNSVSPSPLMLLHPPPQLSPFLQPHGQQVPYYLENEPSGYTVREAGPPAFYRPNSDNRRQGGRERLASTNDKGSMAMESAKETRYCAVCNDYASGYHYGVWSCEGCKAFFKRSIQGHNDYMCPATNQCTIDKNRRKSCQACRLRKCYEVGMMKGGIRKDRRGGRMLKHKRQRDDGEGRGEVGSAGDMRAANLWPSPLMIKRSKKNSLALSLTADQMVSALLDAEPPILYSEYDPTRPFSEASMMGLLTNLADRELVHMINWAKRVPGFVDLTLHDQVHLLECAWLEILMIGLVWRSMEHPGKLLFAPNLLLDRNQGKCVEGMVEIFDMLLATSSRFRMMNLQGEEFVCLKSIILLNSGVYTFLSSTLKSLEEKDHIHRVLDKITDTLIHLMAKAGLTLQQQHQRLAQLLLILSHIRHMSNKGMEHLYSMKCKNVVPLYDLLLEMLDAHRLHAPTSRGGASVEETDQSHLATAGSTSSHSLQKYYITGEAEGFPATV
# Sequence of Bile acid receptor (Homo sapiens) (Q96RI1 whole entry, looked up, the tested form may be a part): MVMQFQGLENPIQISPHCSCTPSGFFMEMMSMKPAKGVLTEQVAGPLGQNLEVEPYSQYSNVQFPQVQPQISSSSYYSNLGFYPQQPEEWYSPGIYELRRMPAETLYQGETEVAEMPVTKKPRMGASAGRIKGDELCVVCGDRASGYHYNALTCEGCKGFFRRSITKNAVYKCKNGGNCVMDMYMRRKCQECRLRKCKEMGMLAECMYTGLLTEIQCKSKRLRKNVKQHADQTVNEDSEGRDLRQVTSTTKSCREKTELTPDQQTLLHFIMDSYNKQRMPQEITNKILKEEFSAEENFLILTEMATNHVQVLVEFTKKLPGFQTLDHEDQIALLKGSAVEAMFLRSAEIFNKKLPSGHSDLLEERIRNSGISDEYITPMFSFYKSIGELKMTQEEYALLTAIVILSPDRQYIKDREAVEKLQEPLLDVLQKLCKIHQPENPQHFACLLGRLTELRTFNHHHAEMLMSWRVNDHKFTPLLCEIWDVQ
# Sequence of human Norepinephrine Transporter (NET), SLC6A2 (gene 6530) (P23975 whole entry, looked up): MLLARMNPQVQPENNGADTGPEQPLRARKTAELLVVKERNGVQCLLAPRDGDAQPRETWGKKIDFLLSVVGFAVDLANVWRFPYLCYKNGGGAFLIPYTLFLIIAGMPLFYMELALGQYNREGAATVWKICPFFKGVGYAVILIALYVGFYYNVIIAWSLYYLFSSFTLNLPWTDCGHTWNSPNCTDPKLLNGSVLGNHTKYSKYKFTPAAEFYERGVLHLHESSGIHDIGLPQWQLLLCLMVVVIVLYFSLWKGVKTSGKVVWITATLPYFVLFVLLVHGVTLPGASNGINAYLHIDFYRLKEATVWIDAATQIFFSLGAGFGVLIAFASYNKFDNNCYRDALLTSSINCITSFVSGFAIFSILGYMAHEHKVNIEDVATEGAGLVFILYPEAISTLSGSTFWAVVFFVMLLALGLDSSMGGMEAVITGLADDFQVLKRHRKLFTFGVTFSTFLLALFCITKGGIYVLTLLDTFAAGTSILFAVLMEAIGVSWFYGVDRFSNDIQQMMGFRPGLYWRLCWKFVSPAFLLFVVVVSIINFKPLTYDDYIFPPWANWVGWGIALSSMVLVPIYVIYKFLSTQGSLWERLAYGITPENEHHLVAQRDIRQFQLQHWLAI
# Sequence of Peroxisome proliferator-activated receptor gamma (Homo sapiens) (P37231 whole entry, looked up, the tested form may be a part): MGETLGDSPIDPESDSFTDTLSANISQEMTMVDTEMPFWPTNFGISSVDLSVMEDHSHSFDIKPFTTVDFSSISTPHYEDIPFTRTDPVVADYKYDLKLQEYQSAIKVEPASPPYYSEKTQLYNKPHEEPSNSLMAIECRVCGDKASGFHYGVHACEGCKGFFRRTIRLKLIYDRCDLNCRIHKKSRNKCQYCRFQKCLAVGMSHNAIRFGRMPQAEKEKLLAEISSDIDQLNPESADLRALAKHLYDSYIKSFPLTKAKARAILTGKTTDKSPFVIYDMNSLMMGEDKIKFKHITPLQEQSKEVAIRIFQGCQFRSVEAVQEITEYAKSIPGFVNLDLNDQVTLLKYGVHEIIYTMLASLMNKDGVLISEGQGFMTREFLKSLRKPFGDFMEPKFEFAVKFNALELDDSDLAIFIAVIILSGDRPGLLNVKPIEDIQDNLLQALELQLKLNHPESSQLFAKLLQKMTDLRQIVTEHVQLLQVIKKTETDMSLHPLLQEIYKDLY
# Sequence of Norway rat Vesicular Monoamine Transporter (VMAT2), neurotransmitter transporter, Slc18a2 (gene 25549) (Q01827 whole entry, looked up): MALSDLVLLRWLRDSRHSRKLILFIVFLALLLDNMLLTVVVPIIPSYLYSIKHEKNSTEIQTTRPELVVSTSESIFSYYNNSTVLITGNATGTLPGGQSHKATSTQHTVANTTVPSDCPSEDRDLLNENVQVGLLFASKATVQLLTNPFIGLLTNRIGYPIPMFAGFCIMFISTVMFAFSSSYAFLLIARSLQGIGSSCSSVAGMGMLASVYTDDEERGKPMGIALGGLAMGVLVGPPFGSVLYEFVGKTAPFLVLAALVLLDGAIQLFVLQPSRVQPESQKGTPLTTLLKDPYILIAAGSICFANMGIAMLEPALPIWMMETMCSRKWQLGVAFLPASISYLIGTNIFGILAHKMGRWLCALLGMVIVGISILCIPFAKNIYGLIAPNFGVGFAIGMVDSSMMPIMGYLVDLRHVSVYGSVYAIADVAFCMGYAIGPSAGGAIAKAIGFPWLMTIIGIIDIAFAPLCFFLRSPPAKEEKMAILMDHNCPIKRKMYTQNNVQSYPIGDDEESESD
smiles,measurement,setting,value
CC(COc1ccc(Oc2ccccc2)cc1)Oc1ccccn1 (configuration not stated),outcome,[1],inactive
same,AC50,[2],43 µM (active)
same,AC50,[3],7.29 µM (active)
same,outcome,[4],inactive
same,outcome,[5],inactive
same,outcome,[6],inactive
same,outcome,[7],inactive
same,outcome,[8],inactive
same,outcome,[9],inactive
CC(Oc1cccc(Cl)c1)C(=O)O (configuration not stated),outcome,[10],inactive
same,outcome,[1],inactive
same,outcome,[2],inactive
same,outcome,[3],inactive
same,outcome,[4],inactive
same,outcome,[5],inactive
COc1ccc(C(=CC(=O)N2CCOCC2)c2ccc(Cl)cc2)cc1OC,outcome,[1],inactive
same,AC50,[2],31.5 µM (active)
same,AC50,[3],76.3 µM (active)
same,outcome,[4],inactive
same,outcome,[5],inactive
same,outcome,[11],inactive
same,outcome,[6],inactive
same,outcome,[7],inactive
same,outcome,[8],inactive
same,outcome,[12],inactive
same,AC50,[13],35.2 µM (active)
same,outcome,[14],inactive
same,outcome,[9],inactive
COP(=O)(OC)OC(Br)C(Cl)(Cl)Br (configuration not stated),outcome,[1],inactive
same,outcome,[15],inactive
same,outcome,[2],inactive
same,outcome,[3],inactive
same,outcome,[4],inactive
same,outcome,[5],inactive
CC(C)=CC1C(C(=O)OCN2C(=O)C3=C(CCCC3)C2=O)C1(C)C (configuration not stated),outcome,[16],inactive
same,outcome,[17],inactive
same,outcome,[4],inactive
same,outcome,[5],inactive
CNC(=O)ON=C(SC)C(=O)N(C)C,outcome,[16],inactive
same,outcome,[1],inactive
same,outcome,[15],inactive
same,outcome,[4],inactive
same,outcome,[5],inactive
same,outcome,[11],inactive
same,outcome,[6],inactive
same,outcome,[7],inactive
same,outcome,[8],inactive
same,outcome,[18],inactive
same,outcome,[19],inactive
same,outcome,[9],inactive
CCOP(=O)(NC(C)C)Oc1ccc(SC)c(C)c1 (configuration not stated),outcome,[16],inactive
same,outcome,[1],inactive
same,AC50,[2],50 µM (active)
same,AC50,[3],8.5 µM (active)
same,outcome,[17],inactive
same,outcome,[4],inactive
same,outcome,[5],inactive
same,outcome,[11],inactive
same,AC50,[6],13.9 µM (active)
same,AC50,[8],50 µM (active)
same,outcome,[12],inactive
same,outcome,[13],inactive
same,AC50,[14],17.4 µM (active)
same,AC50,[9],32.2 µM (active)
CSC1=N[C@@](C)(c2ccccc2)C(=O)N1Nc1ccccc1,outcome,[1],inactive
same,AC50,[2],44.8 µM (active)
same,AC50,[3],50 µM (active)
same,outcome,[17],inactive
same,outcome,[4],inactive
same,outcome,[5],inactive
CCCSP(=O)(OCC)SCCC,outcome,[16],inactive
same,outcome,[1],inactive
same,outcome,[2],inactive
same,outcome,[3],inactive
same,outcome,[17],inactive
same,outcome,[4],inactive
same,outcome,[5],inactive
same,outcome,[6],inactive
same,outcome,[7],inactive
same,outcome,[8],inactive
same,outcome,[12],inactive
same,outcome,[13],inactive
same,outcome,[14],inactive
same,outcome,[9],inactive
C#CCC1=C(C)C(OC(=O)C2C(C=C(C)C)C2(C)C)CC1=O (configuration not stated),outcome,[1],inactive
same,AC50,[2],33 µM (active)
same,AC50,[3],49.8 µM (active)
same,AC50,[4],79.6 µM (active)
same,outcome,[4],inactive
same,outcome,[5],inactive
same,outcome,[6],inactive
same,outcome,[7],inactive
same,outcome,[9],inactive
Cc1cc(C2CC2)nc(Nc2ccccc2)n1,outcome,[20],inactive
same,AC50,[10],3.82 µM (active)
same,AC50,[1],50 µM (active)
same,outcome,[15],inactive
same,AC50,[2],20.4 µM (active)
same,outcome,[3],inactive
same,outcome,[17],inactive
same,outcome,[4],inactive
same,outcome,[5],inactive
same,outcome,[11],inactive
C[Si](Cn1cncn1)(c1ccc(F)cc1)c1ccc(F)cc1,AC50,[20],14.1 µM (active)
same,AC50,[10],2.86 µM (active)
same,outcome,[1],inactive
same,AC50,[2],13 µM (active)
same,outcome,[3],inactive
same,outcome,[4],inactive
same,outcome,[5],inactive
same,outcome,[6],inactive
same,outcome,[7],inactive
same,outcome,[9],inactive
COP(=O)(OC)SCn1c(=O)oc2cc(Cl)cnc21,outcome,[16],inactive
same,outcome,[15],inactive
same,outcome,[17],inactive
same,outcome,[5],inactive
